For three compounds, Potency and activation results are on record in PubChem BioAssay (NCATS).

Results filed as inconclusive are left out. A call without a number means that no potency is given here. A number with no mark means an inactive call. Activity calls are given as the source filed them. Unless noted, the call rests on the fitted dose curve.

A short description of assay [1]: qHTS assay for small molecule agonists of the antioxidant response element (ARE) signaling pathway (AID 651741; active means well fitted activation curve with a large enough effect in the signal ratio; the % refers to the signal ratio). Particulars: HepG2 ARE-bla reporter, beta-lactamase FRET ratio, 16 h; series mostly up to 96 µM. The method, boiled down: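 Beta-lactamase reporter expression driven by the antioxidant response element in HepG2 cells was detected by fluorescence with LiveBLAzer B/G FRET substrate (2 h, room temperature) following 16 h compound treatment at 37 C.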
(qHTS replaces the single test concentration by a dilution series.)

Assay [2] can be described thus: qHTS assay for small molecule activators of the p53 signaling pathway (AID 651743; active means well fitted activation curve with a large enough effect in the signal ratio, not every such curve was filed as active; the % refers to the signal ratio). Particulars: HCT-116 p53RE-bla, beta-lactamase FRET ratio, 16 h; activation: active compounds read high. The method in brief: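 Here HCT-116 cells with an integrated p53-responsive beta-lactamase gene were incubated with compounds (16 hours, 37 C) after a 5-hour plating period; beta-lactamase activity was detected as fluorescence intensity via B/G FRET substrate.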

Assay [3] is described as follows: qHTS assay for small molecule disruptors of the mitochondrial membrane potential - 5 hr assay (AID 651755). Further: nearly all actives have a fitted effect of over 40% in size. Particulars: JC-1-type ratio dye; series mostly up to 92.2 µM. The method, boiled down: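 Seed HepG2 overnight, add compound, incubate 5 hr at 37C and 5% CO2, stain 30 min with Mito-MPS, then measure monomer (490/535 nm) and aggregate (540/590 nm) fluorescence.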

On to `CC(O)(P(=O)(O)O)P(=O)(O)O`, for which the Potency entry in assay [1] is “inactive”.

In the case of `C[C@]12CC[C@@H]3c4ccc(O)cc4CC[C@H]3[C@@H]1CC[C@@H]2O`, the activation in assay [2] was 8.17%.

For the compound `CC(C)(C)CC(C)(C)c1ccc(OCCOCC[N+](C)(C)Cc2ccccc2)cc1`, the activation in assay [2] is 20.5%. Further, the Potency result in assay [3] was “inactive”.
